Hits are enriched below; roughly 1% of the tested compounds scored in any of these assays.
RXFP1 ag = agonists of human relaxin receptor RXFP1. 0.3% of 370,000 active. HEK293T-RXFP1 cAMP TR-FRET, 30 min; response scale: percent of porcine relaxin response, buffer zero. Q9HBX9. AID 2676. Potency, µM (titrated, usually from 57.5 µM), for the others: at the top dose activation, hits mostly activators; also: potency is read from the fitted curve at half-maximal effect; % is scaled to controls: 0 for no effect and ±100 for the full control effect; nearly all actives have a fitted effect of over 60% in size
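cAMP rise read by TR-FRET after 30 min, 37C compound exposure (up to 58 uM) in RXFP1-transfected HEK293 cells with Ro 20174 present. EC50 from Hill-equation fits, with 29 nM porcine relaxin as 100% and buffer as basal.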
PTHR1 ag = agonists of human PTHR1 parathyroid hormone receptor. Q03431. HEK293 GP2 PTHR1 cells, GloSensor cAMP luminescence, 1 h. Potency, µM (top dose mostly 115 µM), without a hit: at the top dose activation, actives largely listed as activators. 0.075% of 410,000 active; also: potency is read from the fitted curve at half-maximal effect; nearly all actives have a fitted effect of over 55% in size
Target sequence (Q03431 whole entry, looked up): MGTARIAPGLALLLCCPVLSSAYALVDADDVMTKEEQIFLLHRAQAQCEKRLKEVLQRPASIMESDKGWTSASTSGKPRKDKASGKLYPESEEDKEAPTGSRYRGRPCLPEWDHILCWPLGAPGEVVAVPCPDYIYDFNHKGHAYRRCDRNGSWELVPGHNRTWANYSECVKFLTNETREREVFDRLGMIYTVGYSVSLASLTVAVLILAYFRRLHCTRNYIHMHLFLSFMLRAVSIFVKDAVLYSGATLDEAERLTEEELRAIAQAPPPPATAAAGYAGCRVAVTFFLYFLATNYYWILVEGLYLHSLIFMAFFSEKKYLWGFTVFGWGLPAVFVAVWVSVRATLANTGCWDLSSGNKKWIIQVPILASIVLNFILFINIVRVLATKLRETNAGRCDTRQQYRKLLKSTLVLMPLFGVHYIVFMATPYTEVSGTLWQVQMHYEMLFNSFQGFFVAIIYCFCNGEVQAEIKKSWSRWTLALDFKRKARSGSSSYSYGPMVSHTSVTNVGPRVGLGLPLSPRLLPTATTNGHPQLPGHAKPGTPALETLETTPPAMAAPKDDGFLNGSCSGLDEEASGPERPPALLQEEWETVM
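HEK-293-derived GP2 cells expressing PTHR1 and a GloSensor cAMP reporter, 3,000/well, plated overnight, given luciferin plus IBMX (each 0.5 mM as added) for 1 h at 37 °C, then compound for 1 h at 37 °C. Luminescence was read after 15 min at room temperature.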
gsp antagonist = gsp mutant antagonism. gsp-mutant cells, cAMP HTRF, 30 min. Potency, µM (top dose mostly 76.9 µM), for the others: at the top dose activity change, negative = inhibition, hits mostly inhibitors. 0.4% of 340,000 active. AID 624288; calls by dose curve; cell line not stated here;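 also: intracellular cAMP measured with PDE inhibitor Ro 20-1724 present during compound exposure; potency is read from the fitted curve at half-maximal effect; % is scaled to controls: 0 for no effect and ±100 for the full control effect; nearly all actives have a fitted effect of over 65% in size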
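G418-selected cells were plated in DMEM/10% FBS for 16-24 h at 37C, then treated with compounds plus the PDE inhibitor […] (300 uM solution added) for 30 min at 37C. Intracellular cAMP was measured by HTRF after 30 min lysis at room temperature.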
gsp agonist = activates gsp, the McCune-Albright syndrome mutation; gsp mutant cells, cAMP HTRF, 30 min; Potency, µM (titrated, usually from 76.9 µM), for the others: at the top dose activation (cAMP increase), actives largely listed as activators; 0.13% of 340,000 active; AID 624287; active = well fitted activation curve with a large enough effect; inconclusive = small, poorly fitted or top-dose-only effect, or another doubt; inactive = no such curve, though single readings can be large or run the other way; cell line not stated here;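 also: phosphodiesterase inhibitor Ro 20-1724 added with compounds to block cAMP breakdown; potency is read from the fitted curve at half-maximal effect; nearly all actives have a fitted effect of over 60% in size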
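Cells in DMEM/10% FBS with G418 were pretreated with compounds in DMSO plus […] (300 uM stock) for 30 min at 37C. cAMP was measured by HTRF (cAMP-d2 plus anti-cAMP antibody-K) after 30 min at room temperature.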
RXFP1 antagonist = antagonists of human relaxin receptor RXFP1; Q9HBX9; HEK293-RXFP1, relaxin-stimulated cAMP HTRF, 30 min; hits give low values; activity change, negative = inhibition, % at 57.5 µM; 0.59% of 350,000 active; AID 1259400;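 active = activity change of -60% or lower, but not beyond a set lower limit; inconclusive = change between -60% and -40%, or beyond the set limit; inactive = change above -40%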; also: % is scaled to controls: 0 for no effect and ±100 for the full control effect
An asterisk follows results filed as active; i = inactive; ? = inconclusive; . = no result shown; [ ] = another dose, or the depositor's remark. Unless noted, calls follow the shape of the dose curve; as a rule, active = well fitted curve in the direction sought with a large enough effect; inconclusive = small, poorly fitted or top-dose-only effect, or another doubt; inactive = no such curve, though single readings can be large; an effect the other way counts as inactive or inconclusive.

SMILES	RXFP1 ag	PTHR1 ag	gsp antagonist	gsp agonist	RXFP1 antagonist
COc1ccc2c(c1)[nH]c1c(N3CCSCC3)ncnc12	-1%	-32%	28µM*	-9%[15.4 µM]	?
COc1cccc(CNC(=O)c2ccc(-n3c(C)cc4c3CCCC4)cc2)c1	4%	10%	.	.	-5
O=C(CN1CCCc2ccccc21)N/N=C/c1ccccc1	-1%	i	9%	-43%	4
CCOC(=O)COc1cc2c3c(c(=O)oc2cc1C)CCCC3	1%	i	2%	-61%	-24
COc1ccccc1C(CNC(=O)c1cccc(S(=O)(=O)N2CCCc3ccccc32)c1)N(C)C (centres undefined)	.	i	2%	?	-2
O=C(Nc1ccc(NC(=O)c2cccs2)cc1)c1cccc(Br)c1	4%	i	.	.	-7
O=C(/C=C/c1ccc(Cl)cc1Cl)NCCSc1ccccc1	0%	-29%	45µM*	?	-18
Cc1ccc(F)cc1NC(=O)c1sc2ncn(CC(=O)N3CCN(c4ccccn4)CC3)c(=O)c2c1C	16µM*	-13%	1%	?	12
O=C(CN1C(=O)/C(=C/c2ccc(C(F)(F)F)cc2)Sc2ccccc21)NCCCN1CCOCC1	0%	i	-2%	-16%	-109*
CC1(C)CC[C@]2(C(=O)O)CC[C@]3(C)C(=CC[C@@H]4[C@@]5(C)CC[C@H](O[C@@H]6O[C@H](C(=O)O)[C@@H](O)[C@H](O[C@@H]7OC[C@H](O)[C@H](O)[C@H]7O)[C@H]6O)C(C)(C)[C@@H]5CC[C@]43C)[C@@H]2C1	.	-7%	45µM*	.	.
CCOC(=O)c1ccccc1NC(=O)COC(=O)CC(C)(C)CC1=NS(=O)(=O)c2ccccc2N1	2%	-39%	.	.	.
CN(C)CCOCCOc1ccc(Cl)cc1C(C)(C)C	-1%	?	0%	-35%[15.4 µM]	?
Cc1ccc(C)c(N2CCN(C(=O)CCCn3c(=S)[nH]c4cc5c(cc4c3=O)OCO5)CC2)c1	0%	-47%	3%	5%	-102*
O=c1[nH]cnc2c1c(-c1ccccc1)cn2-c1cccc(Cl)c1	3%	-30%	-4%	14%	-112*
COc1ccccc1CN(C)C(=O)c1cccc(S(=O)(=O)N2CCCc3ccccc32)c1	1%	-15%	35µM*	-14%	5
Cc1cccc(C(=O)Nc2nnc(SCc3cc(=O)n4cccc(C)c4n3)s2)c1	4%	-22%	.	.	6
COc1ccc(CCNC(=O)c2cc(-c3ccccc3)c(N3CCOCC3)s2)c(OC)c1OC	3%	-21%	32µM*	-18%	-7
CCCCS(=O)(=O)c1oc(-c2ccc(F)cc2)nc1S(=O)(=O)c1ccccc1	1%	-36%	.	.	-81*
COc1ccc(CNC(=O)c2cc(S(=O)(=O)N3CCOCC3)cn2C)cc1	4%	-46%	7%	0%	1
Cc1ccccc1CS(=O)(=O)c1ncc(Cl)c(C(=O)Nc2ccc(F)cc2)n1	0%	i	4%	?	-104*
O=S(=O)(c1ccccc1)[C@@]1(c2ccc(Br)cc2)C[C@@H]2ON=C(c3cccc(Br)c3)[C@@H]2C1	0%	i	-7%	.	.
O=C(N/N=C/c1ccco1)c1cc(-c2cccc3ccccc23)n[nH]1	1%	-6%	-3%	-7%	-13
Cc1ccc(-n2c(=O)c3ccc(C(=O)NCc4ccccc4Cl)cc3n(Cc3cccc(F)c3)c2=O)cc1	32µM*	i	.	.	.
CCOc1ccccc1NC(=O)Cn1c(=O)ccc2cc(S(=O)(=O)N3CCCC3)ccc21	-1%	-17%	.	.	.
COc1ccccc1NC(=O)c1cnc(SCC(=O)N2CCCc3ccccc32)n(C)c1=O	1%	i	.	.	0
SMILES	RXFP1 ag	PTHR1 ag	gsp antagonist	gsp agonist	RXFP1 antagonist
OCCNc1ncnc2ccc(Br)cc12	5%	-6%[57.5 µM]	4%	28%	-5
COc1ccc2[nH]c(CN3CCC(CO)(CCOc4ccccc4)CC3)c(C)c2c1	-2%	i	3%	-3%[15.4 µM]	-71*
CCOC(=O)c1c(C)[nH]c(C(=O)COC(=O)CCSc2ccccc2)c1C	0%	i	-4%	-30%	-15
CCO[C@@H]1OC(C(=O)N2CCN(Cc3ccc4c(c3)OCO4)CC2)=C[C@H](C2CCCCC2)[C@H]1CCCO	-4%	i	?	.	.
CCOC(=O)C1CCCN(C(=O)c2cc(S(=O)(=O)N(C)C)ccc2N2CCCC2)C1 (centres undefined)	-1%	2%	2%	-2%[15.4 µM]	-71*
Fc1ccccc1N1CCN(c2c3c(nc4nncn24)CCC3)CC1	26%	-33%	.	.	.
Cc1cn2c(=O)c(S(=O)(=O)NCCc3ccccc3)c(C)nc2s1	1%	-7%	.	.	-13
CN(C)CCNc1nc2sc3c(c2c(=O)n1Cc1ccccc1)CCCCC3	0%	i	7%	-4%	-92*
O=C(c1ccc(Cl)cc1)N1CCN(c2ccnc3cc(Cl)ccc23)CC1	-1%	-27%	40µM*	11%[15.4 µM]	-20
O=C(Nc1nc(-c2cccs2)c(C(=O)C(F)(F)F)s1)c1ccco1	25µM*	-18%	-2%	?	1
Cc1cc(C)c(Cn2c3ccccc3c3cnn(CC(=O)NCCN4CCOCC4)c(=O)c32)c(C)c1	0%	-10%	9%	-2%	-64*
CNC(=O)c1nc(C)n(-c2ccc(Cl)cc2Cl)n1	-4%	i	17%	15%[15.4 µM]	-11
COc1ccc(OC)c(NC(=O)c2nc(S(=O)(=O)Cc3ccccc3)ncc2Cl)c1	-1%	-1%	13%	10%[15.4 µM]	-17
O=[N+]([O-])c1ccc(-c2cn3c(n2)CCC3)cc1	?	-81%	4%	14µM*	1
CC(=O)c1c(C)[nH]c(C(=O)OCC(=O)Nc2cc(S(=O)(=O)N3CCCC3)ccc2Cl)c1C	-1%	-41%	-10%	9%	-3
Cc1sc2ncnc(N3CCC(C(=O)Nc4ccc(OC(F)F)c(Cl)c4)CC3)c2c1C	.	-39%	28µM*	-35%	-7
O=C(Nc1cc(NC(=O)c2ccccc2Cl)ccc1Cl)c1ccccc1	0%	-15%	.	.	-13
CCc1nnc(SCc2ccc(OC)cc2)c2cc3sc(C)cc3n12	3%	-1%	.	.	8
O=C(Nc1cccc(-c2nc3ccccc3s2)c1)C1=COCCO1	-1%	-11%	-27%	-2%	-80*
COc1cc(CNC2CCCC2)c(Br)cc1OC1CCCC1	3%	-16%	5%	17%[15.4 µM]	-14
CN1C(=O)C2(OCC(COc3ccc(Cl)cc3)O2)c2ccccc21 (centres undefined)	0%	i	35µM*	4%	1
Cc1cc(C(=O)Nc2ccc(Cl)cc2)c2ccccc2n1	-4%	i	2%	-25%	7
CCc1ccc(OCC(=O)NNC(=O)C2CCN(c3ncnc4sc(C)c(C)c34)CC2)cc1	1%	i	-4%	-12%	-14
Cn1c(=O)[nH]c2cc(-c3noc(-c4ccc(F)cc4)n3)ccc21	1%	-10%	.	.	-18
O=C(O)c1cccc(Nc2nc(-c3ccc([N+](=O)[O-])cc3)nc3ccccc23)c1	21%	-6%	-13%	?	-10

Compound activity from PubChem BioAssay.
